Screens as filed in PubChem BioAssay.
This is a sample that favours compounds with a hit; in the whole collection about 28% have one here.
CYP2C9 inhib: blocks human cytochrome P450 2C9; P11712; CYP2C9 Supersomes, luciferin-H conversion, luminescence; inhibition, % at 5 µM; 96,000 tested, 20% active; AID 777;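 active means blocking of liver enzyme CYP2C9 beyond about 50% at 5 µM, limit read from the data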
Target sequence (P11712 whole entry, looked up): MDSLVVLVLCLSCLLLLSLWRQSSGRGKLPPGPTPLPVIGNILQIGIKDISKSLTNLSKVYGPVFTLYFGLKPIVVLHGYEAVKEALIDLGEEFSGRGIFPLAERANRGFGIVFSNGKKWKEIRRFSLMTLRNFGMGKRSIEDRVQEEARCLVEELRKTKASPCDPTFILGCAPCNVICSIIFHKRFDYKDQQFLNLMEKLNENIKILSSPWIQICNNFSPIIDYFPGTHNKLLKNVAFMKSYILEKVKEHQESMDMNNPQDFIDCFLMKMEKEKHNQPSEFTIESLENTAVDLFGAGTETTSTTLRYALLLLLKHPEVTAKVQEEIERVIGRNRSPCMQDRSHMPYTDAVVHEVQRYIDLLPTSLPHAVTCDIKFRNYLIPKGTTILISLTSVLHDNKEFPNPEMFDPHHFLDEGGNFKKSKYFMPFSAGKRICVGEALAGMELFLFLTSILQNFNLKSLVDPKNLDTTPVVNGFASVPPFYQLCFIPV
PLK1 PBD inh: blocks phosphopeptide binding to human Plk1 polo box domain. P53350. Plk1 PBD phosphopeptide binding, fluorescence polarization. inhibition, %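 (tested at about 20 µM)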. 97,000 tested, 0.13% active. AID 693; in the data active means inhibition above about 34%, passing the limit was not always enough
PLK1 kinase inh: inhibitors of human PLK1 kinase; 97,000 tested, 0.53% active; recombinant PLK1 kinase, TR-FRET peptide phosphorylation; P53350; AID 619; inhibition, % at 10 µM;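 active means inhibition of 50% or more in the single-concentration screen; inactive means inhibition below 50%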
CYP2C19 activ: increases human CYP2C19 enzyme activity; recombinant CYP2C19, luciferin-H EGE luminescence; stronger effect = higher value; 0 = fully inhibited enzyme, 1 = untreated enzyme; activation factor at 5 µM; 96,000 tested, under 10 active;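 active means activation factor of at least 2 at 5 µM in the primary screen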
CYP2C19 inh: human CYP2C19 inhibition. P33261. inhibition, % at 5 µM. 96,000 tested, 21% active. CYP2C19 Supersomes, luciferin-H EGE luminescence, 30 min;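 active means CYP2C19 inhibition above a set limit at 5 µM in the primary screen, cut at about 50% in these data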
CYP2C9 activ: activators of human CYP2C9; 96,000 tested, 1.4% active; P11712; activation factor at 5 µM; recombinant CYP2C9, luciferin-H conversion, luminescence; stronger effect = higher value; factor 1 = untreated enzyme, 0 = blocked;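 active means activation factor of 2 or more for CYP2C9 at a 5 µM dose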
Large screens that a line does not name were inactive.

NC(=O)N1OCC2COc3ccc4ccccc4c3C21 (centres undefined)	CYP2C9 activ 2.1
O=C(Cn1c(=O)oc2cc(S(=O)(=O)N3CCCC3)ccc21)NC1CCCc2ccccc21 (centres undefined)	CYP2C9 inhib 58.4 (no result: PLK1 PBD inh, PLK1 kinase inh)
Nc1nonc1-c1noc(CCCCCN2C(=O)c3ccccc3C2=O)n1	none
CCn1c(C(=O)N2CCC(Cc3ccccc3)CC2)cc2sccc21	CYP2C9 inhib 58, CYP2C19 inh 59
COC(=O)Cn1c(=NC(=O)CSC(C)=O)sc2ccccc21	none (no result: PLK1 PBD inh, PLK1 kinase inh)
CSc1nnc(-c2cccc(C)c2)n1N	none
COc1cc(CNC2CCCC2)cc(OC)c1OC	none
CC(C)Cc1nc2oc3c(N4CCN(C)CC4)ncnc3c2c2c1CCCC2	none
CCOC(=O)c1c(N)c(C#N)cn1-c1ccccc1	none
Cc1noc(C)c1C(=O)N1CCN(Cc2ccc3c(c2)OCO3)CC1	none
CCSc1nnc(NC(=O)C2CCCN(S(=O)(=O)c3cnc[nH]3)C2)s1 (centres undefined)	CYP2C9 inhib 74.0
COc1ccc(C(=O)Nn2c(SCC(=O)NCC3CCCO3)nc3ccccc3c2=O)cc1 (centres undefined)	CYP2C9 inhib 60
CCCc1n[nH]c2c1/C(=N\O)CCC2	none
COc1ccc(/C=C2\CN(Cc3ccccc3)C/C(=C\c3ccc(OC)cc3OC)C2=O)c(OC)c1	none
COC(=O)c1[nH]c2ccc(Br)cc2c1NC(=O)CN1CCCc2ccccc21	CYP2C9 inhib 88
CCN1C(=O)/C(=C/N2CC(C)CC(C)C2)SC1=S (centres undefined)	none
O=C(COc1ccc(Cl)cc1)N1CCN(c2ccc([N+](=O)[O-])c(N3CCCCC3)c2)CC1	CYP2C9 inhib 60.7, CYP2C19 inh 98.3
O=S(=O)(c1ccc2ccccc2c1)N1CCC(c2nc(-c3ccncc3)no2)CC1	none (no result: CYP2C9 inhib, CYP2C19 activ, CYP2C19 inh, CYP2C9 activ)
COCCOC(=O)C1=C(C)N=C2SCCC(=O)N2C1c1ccc(C(=O)OC)cc1 (centres undefined)	CYP2C9 inhib 65.7, CYP2C19 inh 97.9
Cn1c(=O)cc(SCC(=O)N2CCCC2)c2ccc(Cl)cc21	none
COc1ccc(CNC(=O)CSc2nnnn2Cc2ccccc2)cc1	CYP2C9 inhib 72.7, CYP2C19 inh 79.3
O=C(NCc1ccccn1)c1cc2n(n1)C(C(F)(F)F)CC(c1ccco1)N2 (centres undefined)	none
COc1ccc(OC)c(C(=O)CN2CCN(S(=O)(=O)c3ccc(Br)cc3)CC2)c1	CYP2C9 inhib 58.5, CYP2C19 inh 83.3 (no result: PLK1 PBD inh, PLK1 kinase inh)
CC(C)Nc1nc(SCC(=O)Nc2ccccc2)nc(N2CCOCC2)n1	CYP2C9 inhib 84, CYP2C19 inh 82
COc1ccc(CNC(=O)C(c2ccc(C)cc2)N(Cc2cccs2)C(=O)c2ccc3c(c2)OCCO3)cc1 (centres undefined)	CYP2C19 inh 66.1
NNc1nc(NCc2ccccc2)nc(N2CCOCC2)n1	none (no result: CYP2C9 inhib, CYP2C19 activ, CYP2C19 inh, CYP2C9 activ)
CC(C)(C)C(=O)Oc1cc(N)n(S(=O)(=O)c2ccc(F)cc2)n1	CYP2C9 inhib 75.1, CYP2C19 inh 59.0
CSc1nc2c(c(C(F)(F)F)n1)CC(C)CC2 (centres undefined)	none
CN(C)c1oc(-c2ccccc2Cl)nc1S(=O)(=O)c1ccccc1	CYP2C19 inh 79
Cc1noc(C)c1CSc1ccc(Br)cc1	CYP2C19 inh 96
CCOC(=O)c1c(N2C(=O)C=CC2=O)sc(C)c1C	none
CC1CCCCC1NS(=O)(=O)c1ccc(-n2cnnn2)cc1 (centres undefined)	CYP2C19 inh 88
CCCNS(=O)(=O)c1ccc(Oc2ncc(C(F)(F)F)cc2Cl)cc1	CYP2C9 inhib 67.3, CYP2C19 inh 87.1
CCCCSc1ccc(NC(=O)c2cccnc2)cc1	none
O=C(Cc1coc2ccc3ccccc3c12)Nc1nccs1	none
COC(=O)C1C(C(C)C)N(c2ccccc2)OC1(C)O (centres undefined)	CYP2C19 inh 56 (no result: PLK1 PBD inh, PLK1 kinase inh)
COc1ccccc1CNc1ccc(C(=O)O)cc1	none
Cc1ccc(NC(=O)Cc2nc(CSc3nnc(-c4ccc5c(c4)OCO5)o3)cs2)cc1	CYP2C19 inh 61
Cn1c(=O)[nH]c(=O)c2c1nc(N1CCCC1)n2CC(O)COc1ccccc1 (centres undefined)	none
N#CCC(=O)NN=C1CCCCCCCCCCC1	none
Cc1ccc(C(=O)/C=C/c2c[nH]c3ccccc23)cc1	CYP2C9 inhib 69, CYP2C19 inh 68
COc1ccc(N2CCN(c3nc4ccccc4nc3NS(=O)(=O)c3ccccc3)CC2)cc1	CYP2C9 inhib 98, CYP2C19 inh 53
O=C(CN1C(=O)C2C3C=CC(C3)C2C1=O)N1CC(=O)N(CCc2ccccc2)C(=O)C1 (centres undefined)	none
COC(=O)C1=C(C)N(CC2CCCO2)C(=O)C1 (centres undefined)	none
N#CCSc1nccc(-c2cc(Cl)sc2Cl)n1	none
COc1ccc(CN(Cc2ccc(OC)cc2)S(=O)(=O)c2ccc(-n3cnnn3)c(C)c2)cc1	none (no result: CYP2C9 inhib, CYP2C19 activ, CYP2C19 inh, CYP2C9 activ)
Cc1ccc(S(=O)(=O)CCSc2nc(C)cc(C(F)(F)F)c2C#N)cc1	none (no result: CYP2C9 inhib, CYP2C19 activ, CYP2C19 inh, CYP2C9 activ)
Cc1ccsc1CN1CCN(c2ccccn2)CC1	CYP2C9 inhib 70, CYP2C19 inh 93 (no result: PLK1 PBD inh, PLK1 kinase inh)
CCN1CCN(Cc2nc(N)nc(Nc3ccc(C)c(C)c3)n2)CC1	none
CCCCN(CC(=O)Nc1c(C)cccc1CC)C(=O)SCC	CYP2C19 inh 70.8
COc1cc(C(C[N+](=O)[O-])c2c(-c3ccccc3)cc3ccccn23)cc(OC)c1OC (centres undefined)	CYP2C9 inhib 59
Cc1nnc(SCC(=O)NCCc2ccccc2)[nH]c1=O	none (no result: CYP2C9 inhib, CYP2C19 activ, CYP2C19 inh, CYP2C9 activ)
Cc1cccc(N2CCN(C(=O)c3cc4n(n3)C(C(F)(F)F)CC(c3ccco3)N4)CC2)c1C (centres undefined)	CYP2C9 inhib 88
c1csc(C(c2nnnn2C2CCCC2)N2CCOCC2)c1 (centres undefined)	none (no result: PLK1 PBD inh, PLK1 kinase inh)
CCOC(=O)c1sc(N(Cc2ccccc2)C(=O)CSc2nnc(C3CC3)n2N)nc1C	CYP2C9 inhib 99.2, CYP2C19 inh 62.4 (no result: PLK1 PBD inh, PLK1 kinase inh)
CCCn1c(SCC(=O)Nc2nnc(C)s2)nnc1-c1ccoc1C	CYP2C9 inhib 66
O=S(=O)(CCSc1nc2ccccc2o1)c1nc2ccccc2s1	CYP2C9 inhib 89, CYP2C19 inh 82
COc1ccc(/C=C2\NC(=S)N(CC3CCCO3)C2=O)c(OC)c1C (centres undefined)	none
CCCOc1ccccc1NC(=O)/C=C/C(N)=O	none
CCOC(=O)CN1N=C(/C=C/c2ccc(OC)cc2)CCC1=O	none
N=c1c(C(=O)NCc2ccco2)cc2c(=O)n3ccccc3nc2n1Cc1ccccc1	none
